In PubChem BioAssay AID1851 (National Center for Advancing Translational Sciences (NCATS), 2009) one finds AC50 and activity, negative = inhibition data, which are given here for 57 compounds.

Hit rate of the full screen: of about 16,000 compounds, about 4,000 (25%) were called active. Another 26% or so got no clear call; they are omitted. These entries were drawn from the full list. Values without a mark were called inactive. Calls come from the whole dose curve; as a rule, active = well fitted curve in the direction sought with a large enough effect; inconclusive = small, poorly fitted or top-dose-only effect, or effect the other way; inactive = no such curve, though single readings can be large or run the other way.
% is set by controls: 0 for no effect and ±100 for the full control effect.

Chain of Cytochrome P450 2C9 (Homo sapiens) (P11712 whole entry, looked up): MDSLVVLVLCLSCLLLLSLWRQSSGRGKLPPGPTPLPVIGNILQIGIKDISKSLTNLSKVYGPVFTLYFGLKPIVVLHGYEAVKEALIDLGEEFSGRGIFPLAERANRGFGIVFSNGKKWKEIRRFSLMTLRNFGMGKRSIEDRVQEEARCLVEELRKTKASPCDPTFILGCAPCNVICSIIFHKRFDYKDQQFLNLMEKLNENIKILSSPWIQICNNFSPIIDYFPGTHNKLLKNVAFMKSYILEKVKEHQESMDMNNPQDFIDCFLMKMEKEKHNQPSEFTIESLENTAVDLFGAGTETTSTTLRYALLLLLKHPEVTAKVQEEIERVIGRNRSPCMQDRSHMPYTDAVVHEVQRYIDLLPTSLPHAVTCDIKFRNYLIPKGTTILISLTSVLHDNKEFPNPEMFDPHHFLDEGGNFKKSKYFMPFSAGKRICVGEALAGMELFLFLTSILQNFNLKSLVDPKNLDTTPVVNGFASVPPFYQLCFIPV

This assay concerns the target Cytochrome P450 2C9 (Homo sapiens) (UniProt P11712). The assay can be described thus: Cytochrome panel assay with activity outcomes. The settings on record: recombinant CYP, pro-luciferin dealkylation, luminescence, p450-cyp2c9; series mostly up to 57.1 µM.
For orientation: AC50 means the concentration at which the activity in the assay is half-maximal. Turning to `CC(Cc1ccccc1)C(=O)NCc1ccccn1` (configuration not stated), the AC50 result is “inactive”.

As for `C[C@@H](CSC(=N)N)C(N)=O`, the activity, negative = inhibition is -9.17% [at 11.4 µM].

In the case of `CC[C@@H]1OC(=O)[C@H](C)[C@H](O[C@@H]2C[C@](C)(OC)[C@H](O)[C@H](C)O2)[C@H](C)[C@H](O[C@@H]2O[C@@H](C)C[C@@H](N(C)C)[C@@H]2O)[C@](C)(O)C[C@H](C)[C@@H]2N[C@H](COCCOC)O[C@H]([C@@H]2C)[C@]1(C)O`, the activity, negative = inhibition was 14.7% [at 25.6 µM].

As for `CCOC(=O)c1ccc(N)cc1`, the activity, negative = inhibition was -13.8% [at 25.6 µM].

Consider `CC(C)CN(Cc1c(O)ccc2c3c(c(=O)oc12)CCC3)CC(C)C`, for which the half-maximal activity concentration (AC50) was 28.2 µM (active).

Regarding `N#Cc1cccc(-c2cncnc2NCc2ccccc2)c1`, the activity, negative = inhibition was -4.42% [at 2.29 µM].

Consider `CC[C@H](C)[C@@H]1O[C@]2(CC[C@@H]1C)C[C@H]1C[C@H](CC=C(C)[C@@H](O[C@@H]3C[C@H](OC)[C@H](O[C@@H]4C[C@H](OC)[C@H](O)[C@H](C)O4)[C@H](C)O3)[C@@H](C)C=CC=C3CO[C@@H]4[C@@H](O)C(C)=C[C@@H](C(=O)O1)[C@]34O)O2`, for which the AC50 result is “inactive”.

With `CN1CCN(c2ncncc2-c2ccoc2)CC1`, the activity, negative = inhibition is 17.1% [at 2.29 µM].

`Cc1cc(S(=O)(=O)NCCCN2CCOCC2)ccc1F`: the AC50 result is “inactive”.

For `CC1=CC(=C2C(=O)c3ccccc3C2=O)C=C(C)N1Cc1ccco1`, the concentration at half-maximal activity (AC50) is 2.24 µM (active).

Take `OCCn1cnc2c(SCc3ccccc3)ncnc21`: the activity, negative = inhibition was 12.5% [at 11.4 µM].

Turning to `CC(C)(N)C(=O)N[C@@H]1C(=O)N2[C@@H]1SC(C)(C)[C@H]2C(=O)O`, the activity, negative = inhibition was 14.5% [at 11.4 µM].

In the case of `CO[C@@]12C[C@@H](COC(=O)c3cncc(Br)c3)CN(C)[C@H]1Cc1cn(C)c3cccc2c13`, the AC50 entry is “inactive”.

Turning to `N[C@H](C(=O)O)c1ccc(O)c(C(=O)O)c1`, the AC50 entry is “inactive”.

Consider `C[C@H]1/C=C\CC(=O)OC[C@H](C)C(=O)N2CCC[C@@H]2C(=O)OC1`, for which the activity, negative = inhibition is 4.32% [at 11.4 µM].

In the case of `Nc1nc(Cl)cc(N2CCOCC2)n1`, the AC50 result was “inactive”.

`CCOc1cccc(/C(O)=C2/C(=O)C(=O)N(Cc3cccnc3)C2c2ccco2)c1` (configuration not stated): the AC50 was 1.58 µM (active).

On to `COc1cc(C)ccc1OCCOc1cc(C)ccc1Cl`, for which the AC50 was 0.794 µM (active).

For the compound `O=C(Nc1c(C(=O)N2CCCCC2)cnn1-c1ccccc1)c1ccco1`, the AC50 entry is “inactive”.

In the case of `C[C@@H]1CN(CCCn2c3ccccc3c3ccccc32)C[C@H](C)N1`, the AC50 is 12.6 µM (active).

Consider `CCOC(=O)n1ccn(C)c1=S`, for which the AC50 result is “inactive”.

Take `Cc1cc(N(CN2CCCC2=O)C(=O)c2ccc(F)cc2)no1`: the AC50 result was “inactive”.

In the case of `CC(=O)N1CCC2(CC1)CN(c1ccccn1)C2`, the AC50 result is “inactive”.

Take `C/C(=N\NC(=O)c1cccc(F)c1)c1ccc(Br)s1`: the AC50 entry is “inactive”.

As for `C=CCn1c(SC(C)C(=O)NCc2ccc3c(c2)OCO3)nc2scc(-c3ccccc3)c2c1=O` (configuration not stated), the concentration at half-maximal activity (AC50) was 2.51 µM (active).

With `Cn1ccnc1SCC(=O)Nc1sccc1C#N`, the AC50 is 8.91 µM (active).

As to `C=CCOc1ccc2cccc(/C=N/NC(=O)c3cc4cc([N+](=O)[O-])ccc4s3)c2c1`, the AC50 result is “inactive”.

In the case of `NCCCCCC(=O)O`, the AC50 result was “inactive”.

As to `O=C1C2Sc3[nH]c(=O)sc3C(c3ccccc3)C2C(=O)N1c1ccc(Cl)cc1` (configuration not stated), the AC50 was 8.91 µM (active).

Take `Nc1nc(N)nc(CCCc2nc(N)nc(N)n2)n1`: the activity, negative = inhibition was 9.16% [at 11.4 µM].

As for `O=C(Nc1cc2ccccc2oc1=O)C1CCCCC1`, the AC50 entry was “inactive”.

For `OCCNc1nc(NCCC2=CCCCC2)nc(N2CCOCC2)n1`, the half-maximal activity concentration (AC50) was 14.1 µM (active).

On to `CN(Cc1ccco1)c1cc(-c2cccnc2)ncn1`, for which the activity, negative = inhibition was 2.79% [at 2.29 µM].

On to `O=C(CSc1nc2ccccc2[nH]1)NCCN1CCCCC1`, for which the AC50 result was “inactive”.

On to `O/N=C/c1cc(Cl)ccc1OCc1cccc2ccccc12`, for which the AC50 was 7.08 µM (active).

`CN(C1CCCCC1)S(=O)(=O)c1ccc(NC(=S)NC(=O)c2cccs2)cc1`: the concentration at half-maximal activity (AC50) is 0.891 µM (active).

For `Cc1ccc(S(=O)(=O)ON=C2CCN(S(=O)(=O)c3ccccc3)CC2)cc1`, the AC50 result was “inactive”.

As for `Cc1cc(-c2cccc([N+](=O)[O-])c2)nc2ccc3ccccc3c12`, the AC50 result is “inactive”.

Regarding `Cc1ccc(C(=O)NNC(=S)NC(=O)c2ccc(Cl)cc2)cc1`, the AC50 was 2 µM (active).

Consider `CCOc1ccc(N=C2NC(=O)C(CC(=O)O)S2)cc1` (configuration not stated), for which the AC50 result is “inactive”.

Regarding `O=C(Nc1cccc(F)c1)N1CCC2(CC1)CCN(C(=O)c1ccco1)CC2`, the AC50 entry is “inactive”.

With `CN(C)CCOC(=O)[C@@H](c1ccccc1)C1(O)CCCC1`, the AC50 entry is “inactive”.

Consider `O=C(c1ccc(Cl)cc1)N1CCCC(c2ccccc2)=N1`, for which the half-maximal activity concentration (AC50) is 10 µM (active).

Regarding `Cc1onc(-c2c(Cl)cccc2Cl)c1C(=O)N1CCc2ccccc2C1`, the AC50 is 3.16 µM (active).

For the compound `C/C(CCC(=O)OC[C@@H]1O[C@H](C#Cc2ccccc2)C=C[C@@H]1Oc1ccc(C)cc1)=N/OC[C@@H](C)[C@H](OCc1ccccc1)C(C)C`, the activity, negative = inhibition is 12.5% [at 11.4 µM].

For the compound `COc1cccc(-c2ccc3ncnc(NC4CC4)c3c2)c1`, the activity, negative = inhibition is -17.4% [at 2.29 µM].

On to `Cc1ccccc1N1CCN(C(=O)c2ccccc2NC(=O)/C=C\C(=O)O)CC1`, for which the AC50 was 14.1 µM (active).

As for `COc1ccc(O)c(/C=N/NC(=O)c2ccc(OCc3cccc(Br)c3)cc2)c1`, the AC50 entry is “inactive”.

In the case of `CN1CC(c2ccccn2)C2(SC(=S)N(Cc3ccccc3)C2=O)C12C(=O)Nc1ccccc12` (configuration not stated), the AC50 is 4.47 µM (active).

Turning to `Nc1ncnc2c1ncn2CCCCC(=O)O`, the activity, negative = inhibition is 9.41% [at 11.4 µM].

Consider `C[C@@H]1CC[C@H]2C(=O)N3[C@@H](CC[C@@H](C)[C@@H]3c3ccc(Br)cc3)C(=O)N2[C@@H]1c1ccc(Br)cc1`, for which the AC50 was 3.98 µM (active).

`CC(C)=CCC/C(C)=C/CO/N=C1/C[C@@H](O)[C@@H](O)[C@@H]2[C@@H]3C(=O)N(C(C)(C)C)C(=O)[C@H]3CC[C@H]12`: the activity, negative = inhibition is 23% [at 11.4 µM].

With `COc1cccc(OC)c1OCCNC[C@@H]1COc2ccccc2O1`, the AC50 entry is “inactive”.

Turning to `CC(=O)OC[C@@H]1O[C@H](CCO/N=C(\C)CCN2CCCc3nc(C)c(C)cc32)C=C[C@@H]1OC(C)=O`, the activity, negative = inhibition was -1.93% [at 11.4 µM].

For `Clc1ccc([C@H](Cn2ccnc2)OCc2csc3c(Cl)cccc23)c(Cl)c1`, the AC50 was 0.316 µM (active).

With `COc1ccc(NC(=O)N2CC[C@@]3(CCCN(S(C)(=O)=O)C3)C2)cc1`, the AC50 entry is “inactive”.

As for `Cc1ccccc1-c1cncnc1N(C)Cc1ccco1`, the activity, negative = inhibition is -10.8% [at 2.29 µM].
